Pemphigus Ab inh: blocks pemphigus antibody binding to human desmoglein-3; P32926; DSG3-coupled beads, scFv-anti-DSG3-GFP binding, flow cytometry; stronger effect = lower value; binding (percent of control), % at 10 µM; 310,000 compounds, 0.48% hits;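 active means binding more than 3 SD below its plate's average and above zero; inconclusive means below that plate limit but binding exactly zero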
GRK2 aptamer HTS: human GRK2 inhibition via aptamer displacement. bead flow cytometry, FAM-aptamer displacement from GRK2. inhibition of aptamer binding, % at 10 µM. 330,000 compounds, 0.59% hits;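 active means inhibition of aptamer binding above 40%, roughly 3 SD of noise, on plates passing a quality check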;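 further: median bead fluorescence of bound FAM aptamer so fluorescent compounds give negative values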
Target sequence (P25098 whole entry, looked up): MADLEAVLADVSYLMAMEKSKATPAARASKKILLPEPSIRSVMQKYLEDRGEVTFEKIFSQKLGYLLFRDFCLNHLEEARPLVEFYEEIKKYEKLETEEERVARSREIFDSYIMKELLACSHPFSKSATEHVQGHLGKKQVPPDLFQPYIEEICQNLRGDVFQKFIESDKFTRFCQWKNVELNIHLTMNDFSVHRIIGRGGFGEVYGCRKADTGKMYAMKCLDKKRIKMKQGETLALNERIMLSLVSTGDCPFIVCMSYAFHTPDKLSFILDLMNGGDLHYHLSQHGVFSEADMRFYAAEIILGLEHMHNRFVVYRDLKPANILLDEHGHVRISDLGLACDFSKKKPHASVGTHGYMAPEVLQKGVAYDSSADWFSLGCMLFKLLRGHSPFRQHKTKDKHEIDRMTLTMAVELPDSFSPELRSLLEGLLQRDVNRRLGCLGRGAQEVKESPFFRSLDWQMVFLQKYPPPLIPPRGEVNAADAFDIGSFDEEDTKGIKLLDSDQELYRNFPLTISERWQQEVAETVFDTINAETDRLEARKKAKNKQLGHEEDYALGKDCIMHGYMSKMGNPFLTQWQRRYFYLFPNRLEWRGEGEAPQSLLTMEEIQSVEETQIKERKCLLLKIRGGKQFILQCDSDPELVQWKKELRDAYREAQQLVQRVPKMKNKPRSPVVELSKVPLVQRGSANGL
PKD1 kinase inh: blocks activity of human protein kinase D1. Q15139. PKD1 kinase fluorescence polarization assay. inhibition, % (test concentration not listed). 200,000 compounds, 0.056% hits. AID 797
HDAC3 inh: blocks human histone deacetylase 3; O15379; recombinant HDAC3, fluorogenic peptide/trypsin coupled, fluorescence; inhibition, % at 8.3 µM; 320,000 compounds, 0.15% hits; AID 2718; in the data active means inhibition above about 26%, passing the limit was not always enough; inconclusive means no clear call, values can overlap the other calls
LANA-H2A inh: blocks KSHV LANA binding to histone H2A/H2B | inhibition, % (test concentration not listed) | AID 2629 | Q9QR71 | cell-free LANA-H2A/H2B peptide, fluorescence polarization | 320,000 compounds, 0.6% hits; in the data active means inhibition mostly above about 10%, no sharp cut-off; inactive means mostly below about 6.7%
VLA-4 inh: inhibition in a human VLA-4 binding assay; P13612; VLA-4 expressing cells, ligand binding flow cytometry; inhibition, % (about 7 µM as worked out from the volumes in the protocol); 330,000 compounds, 0.2% hits; AID 2557
GRK2 CP1: confirmation of human GRK2 inhibitors displacing RNA aptamer; aptamer displacement, % at 10 µM; bead-bound GRK2, FAM-aptamer displacement, flow cytometry; 2,000 compounds, 4% hits; AID 504451; shares compounds with GRK2 aptamer HTS;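 active means aptamer displacement above 40%, near three times the noise of non-fluorescent compounds, on plates passing quality checks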;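 further: negative values mostly reflect intrinsic compound fluorescence rather than true enhancement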
FAM quench CP1: aptamer fluorescence quenching in GRK2 counter-screen; shares compounds with GRK2 aptamer HTS; Carboxyfluorescein RNA aptamer on beads, flow cytometry quenching; stronger effect = lower value; fluorescence response (% of DMSO), % at 10 µM; 2,000 tested, under 10 active; AID 504580;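 active means compounds that quench the bead-bound fluorescent RNA probe, cutting fluorescence to under half of the solvent control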;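 further: counterscreen run without GRK2 so only probe quenching by compound is measured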
GRK2 confirm 2: human GRK2 inhibition confirmation, cherry pick 2 | 360 tested, under 10 active | inhibition of aptamer binding, % at 10 µM | shares compounds with GRK2 aptamer HTS | bead-bound GRK2, FAM-aptamer displacement, flow cytometry;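 active means inhibition of aptamer binding above 40%, about triple the noise seen with nonglowing compounds, on plates passing quality control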;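 further: negative values mostly come from compounds that fluoresce themselves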
FAM quench SP: counter-screen for GRK2 binding hits: quenchers of fluorescent RNA aptamer | shares compounds with GRK2 aptamer HTS | carboxyfluorescein RNA aptamer beads, flow cytometry quenching; stronger effect = lower value | fluorescence response vs DMSO, % at 10 µM | 360 tested, under 10 active;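 active means response vs DMSO under 50%, meaning signal dropped by over half, treated as fluorescence quencher; inconclusive means no clear call, values can overlap the other calls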;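 further: labelled aptamer on streptavidin beads without GRK2 as a quench counter-screen; 100% = bead fluorescence of DMSO wells and lower means quenching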
Starred values were filed as active, the others as inactive; ? = inconclusive; · = no result shown. Compounds with a hit are over-represented: about 1.8% of the library has one in this group of screens. Unless noted, no stated cut-off is given here; in the data, active means inhibition above about 50%; inactive means the rest.

SMILES	Pemphigus Ab inh	GRK2 aptamer HTS	PKD1 kinase inh	HDAC3 inh	LANA-H2A inh	VLA-4 inh	GRK2 CP1	FAM quench CP1	others
c1ccc(CSc2nnc(Cc3ccccc3)o2)cc1	102.6	0.0	-3.6	-2.3	4.1	13.3	·	·
C=CCOc1ccc(/C(O)=C2/C(=O)C(=O)N(CCCN3CCOCC3)C2c2ccccc2)cc1 (stereo unspecified)	94.2	4.0	-5.6	4.6	-0.1	0.0	·	·
CCN(CC)S(=O)(=O)c1cccc(N=NC2=C(O)CCCC2=O)c1	99.8	1.0	-6.1	4.2	5.5	13.4	·	·
COc1ccc(NC(=O)C2CC(c3ccc(Cl)cc3)=NO2)cc1OC (stereo unspecified)	90.0	0.0	·	1.5	0.0	-24.3	·	·
CNC(=S)Nc1ccc(C(N)=O)cc1	98.9	0.0	-2.1	0.4	2.5	1.9	·	·
COc1ccccc1N(CC(=O)NCc1ccco1)S(=O)(=O)c1ccc(C)cc1	-59.7*	46.0*	·	3.8	-5.5	-5.5	22.8	98.8
O=C(C[n+]1cnn(CC(=O)c2ccc(Cl)cc2Cl)c1)c1ccc([N+](=O)[O-])cc1	99.5	59.0*	8.2	-3.1	·	-5.0	-22.9	97.0
COc1ccc(NC(=O)c2nc3nc(C)cc(C(F)F)n3n2)cc1OC	97.0	1.0	13.1	4.3	-0.9	11.7	·	·
OCCC1CN(Cc2ccccc2-c2ccco2)CCN1C1CCCC1 (stereo unspecified)	95.9	0.0	-1.4	-1.9	-11.3	-0.6	·	·
CCOc1ccc(OCCn2c(S(=O)(=O)O)nc3c(N)ncnc32)cc1	86.7	0.0	·	1.2	-0.5	25.0	·	·
O=C(CSc1nnnn1-c1ccc(F)cc1)NCc1cccs1	126.8	0.0	1.4	2.6	2.3	3.3	·	·
COc1cc(C2N(c3ccccn3)C(=O)C3CCCN32)cc(OC)c1OC (stereo unspecified)	·	59.0*	-9.8	-1.1	-5.2	-3.1	-1.8	99.2
Cc1ccccc1C(=O)NCCc1nnc(SCC(=O)Nc2nc(-c3ccccc3)cs2)n1C	108.0	55.0*	-0.3	-1.6	1.9	8.4	-2.2	96.2
O=C1CC[C@@H](OCc2ccccc2)CCN1CC[C@H](Sc1ccccc1)c1ccccc1	·	0.0	·	8.1	-2.2	7.2	·	·
O=C(COC(=O)c1cc(S(=O)(=O)N2CCOCC2)ccc1Cl)Nc1ccccc1Cl	100.7	·	·	·	·	·	·	·
Cc1oc(-c2ccccc2Cl)nc1CSCC(=O)NC1CCCC1	100.2	30.0	1.4	-0.4	3.9	-0.2	-0.5	98.7
CC(OC(=O)Cc1c[nH]c2ccccc12)C(=O)N(C)c1ccccc1 (stereo unspecified)	100.5	9.0	·	-3.0	-2.2	17.8	-1.2	96.0
COc1cc(C(C)=O)ccc1OCC(=O)Nc1ccccc1N1CCCCC1	95.4	1.0	·	-1.1	4.4	-2.5	·	·
COc1cccc(-c2cc(=O)c3cc(NC(=O)c4ccccc4)ccc3[nH]2)c1	97.2	4.0	-10.1	-10.2	-5.1	-4.2	·	·
CC(=O)c1cccc(Nc2c3c(nc4ccccc24)CCC3)c1	96.7	0.0	·	5.7	1.9	-0.3	·	·
COc1ccc(N2CCN(CCCn3c(=S)[nH]c4ccccc4c3=O)CC2)cc1	96.5	23.0	·	4.5	3.4	12.3	-1.5	95.0
O=C(CCCn1c(=S)[nH]c2ccccc2c1=O)N1CCN(c2cccc(Cl)c2)CC1	96.1	0.0	-2.0	-1.7	3.4	-18.4	-2.9	92.7

Screens deposited in PubChem by several laboratories.
